Bioassay records from PubChem.
HT1080 IDH1KD tx – qHTS for induction of synthetic lethality in tumor cells producing 2HG: qHTS for the HT-1080-IDH1KD cell line. HT-1080 IDH1 knockdown viability, ATP luminescence, 48 h. Potency, µM (series often up to 46.1 µM), for the others: at the top dose activity, negative = toxicity, usual class: cytotoxic. 360,000 compounds, 2% hits. AID 686971, 2013;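 further: 0% = DMSO wells and -100% = cell-free medium wells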
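Cytotoxicity counter-line: IDH1KD HT-1080, 48 h, CellTiter-Glo. Curves classed by r2, magnitude and activity.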
MCF10A rerep – A quantitative high throughput screen for small molecules that induce DNA re-replication in MCF 10a normal breast cells. MCF 10A DNA re-replication, Hoechst nuclear intensity, 48 h. Potency, µM (titrated, usually from 46.1 µM), for inactives: at the top dose activity, positive = re-replication, usual class: activators. 350,000 compounds, 2.9% hits. AID 624296, 2012; further: % of control where 0% means no effect; nearly all actives have a fitted effect of over 50% in size
HT1080-NT tox – qHTS for induction of synthetic lethality in tumor cells producing 2HG: qHTS for the HT-1080-NT fibrosarcoma cell line; HT-1080-NT fibrosarcoma viability, CellTiter-Glo ATP luminescence, 48 h; Potency, µM (doses to about 46.1 µM), without a hit: top-dose activity, negative = less viability, most hits filed as cytotoxic; 360,000 compounds, 1.6% hits; AID 686970, 2013;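 further: NT is the 2HG producing partner of a matched IDH1 knockdown line; 0% = DMSO-treated cells and -100% = media-only wells without cells; nearly all actives have a fitted effect of over 55% in size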
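Viability by CellTiter-Glo luminescence after 48 h compound exposure at 37C of HT-1080-NT cells (750/well, RPMI, 5% FBS). % activity scaled between DMSO wells and medium-only wells, then curve-fitted and categorized by curve class.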
KB-V1 MDR tox – qHTS assay for MDR1-selective chemotherapeutics: Primary screen using the drug-selected MDR subline cells KB-V1. 400,000 compounds, 3.4% hits. AID 1347076, 2019. Potency, µM (top dose mostly 46.1 µM), actives largely listed as cytotoxic. KB-V1 MDR cells viability, CellTiter-Glo, 72 h; further: on the % scale 0 is the no-effect control and ±100 the full control effect; nearly all actives have a fitted effect of over 60% in size
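Following 72 h at 37 degrees C with compound, KB-V1 cell viability was read by CellTiter-Glo luminescence, medium being phenol-red-free DMEM plus 10% FBS; concentration-response parameters came from normalized, curve-fitted qHTS data.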
KB-3-1 tox – qHTS assay for MDR1-selective chemotherapeutics: Primary screen using the parental adenocarcinoma cell KB-3-1; Potency, µM (top dose mostly 46.1 µM), most hits filed as cytotoxic; 400,000 compounds, 1.4% hits; KB-3-1 viability, CellTiter-Glo ATP luminescence, 72 h; further: on the % scale 0 is the no-effect control and ±100 the full control effect; nearly all actives have a fitted effect of over 60% in size
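KB-3-1 cells, DMEM (no phenol red) + 10% FBS; compound by pin transfer, 72 h, 37 °C. Readout: CellTiter-Glo luminescence after 10 min. Data normalized, curve-fitted.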
SW480 rereplic – A quantitative high throughput screen for small molecules that induce DNA re-replication in SW480 colon adenocarcinoma cells | 340,000 compounds, 1.8% hits | AID 624297, 2012 | SW480 DNA re-replication, Hoechst DNA content imaging, 48 h | Potency, µM (top dose mostly 46.1 µM), for the others: at the highest dose re-replication activation, hits mostly activators; further: % of control where 0% means no effect; nearly all actives have a fitted effect of over 55% in size
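Quantitative HTS format with DMSO vehicle controls; 48 hr drug incubation at 37 C, then 40 min Hoechst staining and scanning imager measurement at 405 nm excitation.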
* marks the source's active call; other numbers are inactive results; i = inactive; ? = inconclusive; . = not tested or not shown. An excerpt weighted towards active compounds, which were near 8% of everything screened. The call rests on the fitted dose curve; in most records, active means well fitted curve in the direction sought with a large enough effect; inconclusive means small, poorly fitted or top-dose-only effect, or another doubt; inactive means no such curve, though single readings can be large; an effect the other way counts as inactive or inconclusive. Potency means the concentration at half of the fitted maximal effect.

SMILES | HT1080 IDH1KD tx | MCF10A rerep | HT1080-NT tox | KB-V1 MDR tox | KB-3-1 tox | SW480 rereplic
O=C(Nc1ccc2ccccc2c1)c1ccccc1O | 23.1µM* | ? | 14.6µM* | ? | ? | 23.5%
C(=N\Nc1ccc2ccccc2n1)/c1ccc2c(c1)OCCO2 | -8.1% | 23.1µM* | -8.2% | 18.4µM* | i | ?
Cc1ccc2ccc3cc(C(=O)N4CCN(c5ccccc5)CC4)nc3c2[nH]1 | . | . | . | i | ? | .
N#Cc1ccc(Oc2ccc(-c3nc4ccccc4nc3-c3ccccc3)cc2)cc1C#N | -10.5% | 10.8% | -9.4% | 20.6µM* | i | -15.2%
COc1ccccc1NC(=S)N(Cc1ccco1)Cc1cc2cccc(C)c2[nH]c1=O | -7.6% | 12.7% | -1.7% | ? | i | -2.3%
CC(=O)C[C@H]1c2cc(C(F)(F)F)ccc2S(=O)(=O)N1Cc1ccccc1 | 1.4% | -3.4% | -2.1% | ? | i | -5.3%
COc1cccc(C2CC(=O)Nc3cc4c(cc32)OCCO4)c1OC(C)C (stereo not drawn) | -20.1% | ? | -8.7% | ? | ? | ?
Cc1ccc(C(=O)OCC(=O)N(CC(C)C)c2c(N)n(Cc3ccccc3)c(=O)[nH]c2=O)cc1[N+](=O)[O-] | 5.4% | -22.5% | 4.9% | i | i | -21.7%
CCN(CC)CCN1c2ccccc2Sc2ccccc21 | 6.2% | 0.4% | -8.6% | i | i | -2.7%
CC(C)CN(C(=O)C1CCC1)c1c(N)n(Cc2ccccc2)c(=O)[nH]c1=O | -5.8% | ? | -7.1% | i | i | -0.8%
Oc1ccc(-c2n[nH]c(C(F)(F)F)c2-c2ccccc2)c(O)c1 | 10.3µM* | ? | -20.4% | ? | ? | -0.5%
O=C(NCC(c1cccs1)N1CCOCC1)c1cc([N+](=O)[O-])cc([N+](=O)[O-])c1 (stereo not drawn) | -4.0% | -2.6% | -0.5% | 23.1µM* | i | -16.5%
CCOc1ccc(NC(=O)Cn2nc(CC)n3c(cc4sccc43)c2=O)cc1 | . | . | . | i | i | .
O=C(CN1C=NS(=O)(=O)c2ccccc21)Nc1ccc(Br)cc1 | . | . | . | ? | i | .
CCC(C)N(CC(=O)Nc1cccc(C)c1C)C(=O)CCl (stereo not drawn) | 1.03µM* | ? | 1.64µM* | ? | ? | ?
Cc1ccc(S(=O)(=O)N2CC(O)C[C@H]2C(=O)OCC(=O)Nc2ccc(N3CCCCC3)cc2)cc1C (stereo partly drawn) | -5.7% | 13.5% | -7.9% | i | i | 2.5%
CCn1c(SCC(N)=O)nc2c(c1=O)C1(CCCC1)Cc1ccccc1-2 | 0.4% | ? | 3.9% | i | i | -3.5%
O=C1c2ccccc2C(=O)C1c1cc2ccccc2cn1 | . | . | . | i | i | .
C#CCOCCOCCOCCNc1nc(N2CCN(C(=O)CCCCCCCCCCNC(=O)Cn3cc(C[C@@H](C)O)nn3)CC2)nc(N2CCN(C(=O)CCCCCCCCCCNC(=O)[C@@H]([C@H](C)O)n3cc(C)nn3)CC2)n1 | 20.6µM* | 21.6% | 18.4µM* | i | ? | -7.0%
CCOC(=O)C1=C(CC)OC(N)=C(C#N)C1c1cccs1 (stereo not drawn) | 22.4µM* | -1.4% | ? | i | i | -0.7%
O=C(N/N=C/c1ccccc1O)c1cc[n+]([O-])cc1 | ? | ? | -18.2% | i | i | 25.9µM*
CCOc1ccc2[nH]c(=O)c(C(c3nnnn3C3CCCCC3)N3CCN(C)CC3)cc2c1 (stereo not drawn) | -11.2% | 2.3% | -6.7% | i | i | -4.9%
CN(C(=O)CSc1nc(N)c2c3c(sc2n1)CSC(C)(C)C3)c1ccccc1 | -26.9% | 8.2µM* | -26.3% | i | i | 0.9%
O=C(Nc1ccc(F)cc1Cl)n1ncc2cc(Cl)ccc21 | . | . | . | ? | i | .
N#Cc1ccc(NCCc2ccccn2)c([N+](=O)[O-])c1 | -0.8% | -5.9% | 3.8% | 1.84µM* | 8.2µM* | -3.0%
Cc1onc(-c2c(F)cccc2Cl)c1C(=O)Nc1cccc(S(=O)(=O)NCc2ccco2)c1 | -26.3% | 0.6% | -1.2% | ? | i | -1.3%
COc1ccc2c(c1)C/C(=C\c1ccc(N(C)C)cc1)C2=O | . | . | . | i | i | .
